From PubChem
VP16 counter: inhibits Gal4-VP16 luciferase reporter, ROR gamma counter-screen | Drosophila S2 Gal4-VP16 UAS-luciferase, luminescence, 20 h | Potency, µM (doses to about 53.6 µM), for inactives: at the highest dose activity, negative = inhibition, most hits filed as inhibitors | 310,000 compounds, 3.5% hits;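 also: Gal4-VP16 expression switched on by copper sulfate through the metallothionein promoter; potency is read from the fitted curve at half-maximal effect; nearly all actives have a fitted effect of over 50% in size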
LDHA block: LDHA (human) enzyme inhibition; P00338; 480,000 compounds, 0.15% hits; activity change, % (values are at about 110 or 230 µM); purified LDHA, NADH/diaphorase-resazurin fluorescence; active compounds read low; AID 1347041; in the data active = activity change below about -30%; inconclusive = mostly about -25% to -30%;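 also: plate controls were DMSO wells for no effect and wells without enzyme for full effect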
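Remaining NADH was detected by diaphorase (0.133 mg/mL) converting 37 µM resazurin to fluorescent resorufin, read at 0 and 20 minutes. The preceding 5-minute room-temperature reaction used 2 nM LDHA, 0.2 mM sodium pyruvate and 0.06 mM NADH at pH 7.4.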
IL1B secr inh: inhibitors of inflammasome signaling (IL-1 beta secretion); THP-1 LPS/ATP IL-1B secretion, AlphaLISA, 16 h; active compounds read low; activity change, % at 57.5 µM; 360,000 compounds, 4.7% hits; in the data active = activity change below about -50%; inconclusive = mostly about -30% to -49%
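THP-1 cells pretreated 1 hr with compounds (up to 57.5 uM final), then stimulated with LPS (250 ng/mL final) plus ATP (1.25 mM final); secreted IL-1B measured by AlphaLISA after 16 hr, decreased signal indicating inhibition.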
RORg inh: ROR gamma (mouse) transcription inhibition; Drosophila S2 Gal4-RORgamma UAS-luciferase reporter, 20 h; P51450; 310,000 compounds, 5.4% hits; AID 2551; Potency, µM (highest dose often 53.6 µM), for inactives: at the highest dose activity change, negative = inhibition, usual class: inhibitors; also: potency is read from the fitted curve at half-maximal effect; nearly all actives have a fitted effect of over 60% in size
Target sequence (P51450 whole entry, looked up, the tested form may be a part): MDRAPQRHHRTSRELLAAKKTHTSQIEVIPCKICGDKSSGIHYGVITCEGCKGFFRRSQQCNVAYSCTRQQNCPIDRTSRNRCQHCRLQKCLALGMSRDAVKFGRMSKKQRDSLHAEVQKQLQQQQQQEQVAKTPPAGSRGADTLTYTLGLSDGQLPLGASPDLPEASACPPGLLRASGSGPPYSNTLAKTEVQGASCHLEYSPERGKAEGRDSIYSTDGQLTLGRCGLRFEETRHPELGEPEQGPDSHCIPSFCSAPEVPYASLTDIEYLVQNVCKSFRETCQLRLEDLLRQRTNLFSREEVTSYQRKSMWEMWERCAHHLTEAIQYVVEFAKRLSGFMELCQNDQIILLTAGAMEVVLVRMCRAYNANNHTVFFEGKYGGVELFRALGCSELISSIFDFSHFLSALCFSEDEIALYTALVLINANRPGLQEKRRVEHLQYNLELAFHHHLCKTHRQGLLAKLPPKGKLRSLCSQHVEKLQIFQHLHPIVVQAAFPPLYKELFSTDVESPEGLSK
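Compounds are pin-transferred onto Drosophila Schneider cells expressing a copper-inducible Gal4–ROR gamma transactivation domain fusion. After 1 hr, copper sulfate is added to 700 uM final; luciferase is read 20 hr later.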
TDP1 cell noCPT: qHTS for Inhibitors of human tyrosyl-DNA phosphodiesterase 1 (TDP1): qHTS in cells in absence of CPT | DT40 Tdp1-/- hTDP1 cells, no CPT, ATP luminescence, 48 h | Potency, µM (doses to about 46.2 µM), for inactives: at the top dose activity change, negative = growth inhibition, usual class: inhibitors | 420,000 compounds, 15% hits | AID 686978, 2013; also: potency is read from the fitted curve at half-maximal effect; nearly all actives have a fitted effect of over 55% in size
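Compound effects on proliferation are scored in DT40 Tdp1-/-;hTDP1 cells in the absence of CPT. ATP levels (CellTiter-Glo luminescence) are recorded after a ≥48 hr, 37 °C incubation.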
TDP1 cell CPT: DT40-hTDP1 cell growth loss with CPT. chicken DT40 Tdp1-/-;hTDP1 cells + 20 nM CPT, ATP luminescence, 48 h. AID 686979. 420,000 compounds, 12% hits. Potency, µM (highest dose often 46.2 µM), inactives show top-dose activity change, negative = growth inhibition, most hits filed as inhibitors; also: potency is read from the fitted curve at half-maximal effect; nearly all actives have a fitted effect of over 55% in size
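Chicken DT40 Tdp1-/- cells complemented with human TDP1, 400 cells/well, exposed to compounds plus 20 nM camptothecin for at least 48 h at 37 C; viability read as ATP content by CellTiter-Glo luminescence.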
Active calls of the source: *; i = inactive; ? = inconclusive; · = no result given; [ ] = another dose, or the depositor's remark. An excerpt weighted towards active compounds, which were near 18% of everything screened. Unless noted, calls follow the shape of the dose curve; as a rule, active = well fitted curve in the direction sought with a large enough effect; inconclusive = small, poorly fitted or top-dose-only effect, or another doubt; inactive = no such curve, though single readings can be large; an effect the other way counts as inactive or inconclusive. Unless noted, % is scaled to controls: 0 for no effect and ±100 for the full control effect.

SMILES	VP16 counter	LDHA block	IL1B secr inh	RORg inh	TDP1 cell noCPT	TDP1 cell CPT
Cc1ccc(-n2nc(C)c(/C=N/n3c(C)n[nH]c3=S)c2Cl)cc1	-7.4%	-3.3	30.0	3.55µM*	?	?
Clc1ccccc1N1CCN(c2ncnc3nc[nH]c23)CC1	-3.4%	0.7	16.9	-20.7%	-15.0%	-22.2%
O=C1CCCC2=C1C(c1ccc(O)c(O)c1)Nc1ccc3ccccc3c12 (configuration not stated)	·	1.6	-12.5	·	10.3µM*	?
CCN1CCc2c(sc(NC(=O)c3ccc(S(=O)(=O)N4CCOCC4)cc3)c2C(=O)OC)C1	-10.3%	-9.6	-4.9	8.7%	?	8.2µM*
COc1ccc(NC(=O)c2cn(-c3ccccc3)nc2-c2cc3ccccc3o2)cc1	-26.8%	-2.4	-2.1	31.9%	20.6µM*	16.4µM*
CSc1ccc(C2N=C(N)Nc3nc4ccccc4n32)cc1 (configuration not stated)	·	-2.1	·	·	·	·
CC(=O)Nc1cccc(NC(=O)CSc2ncc(C(=O)Nc3ccc(F)cc3)c(=O)n2C)c1	·	-12.2	-99.9*	·	11.6µM*	14.6µM*
O=Cc1cn(CC(O)Cn2cc(C=O)c3ccccc32)c2ccccc12	-8.6%	-12.6	28.7	-21.1%	4.0%	0.6%
CCO[C@@H]1OC(C(=O)N2CCN(Cc3ccccc3)CC2)=C[C@H](c2ccc(Br)cc2)[C@H]1CCCO	-7.5%	1.9	-22.2	35.0%	23.1µM*	?
O=C(CCNC(=O)C1CCCC1)NC1CCCCCC1	·	1.2	·	·	·	·
OC(c1ccccc1)C(NCc1ccccc1)c1ccccc1 (configuration not stated)	·	-5.2	-22.6	·	23.1µM*	23.1µM*
CC(C(=O)NCCN1CCN(C)CC1)C1CCN(C(=O)c2cc3ccccc3[nH]2)CC1 (configuration not stated)	·	-4.4	·	·	·	·
O=C(c1cnn(-c2ccccc2)c1-n1cccc1)N1CCN(c2cccc(Cl)c2)CC1	·	-4.6	·	·	·	·
c1cnn(-c2nc(N3CCOCC3)nc(N3CCOCC3)n2)c1	-24.2%	0.0	?	-27.8%	5.8µM*	6.51µM*
CC1(C)CC(=O)C2=C(C1)c1c(ccc3ncccc13)NC2c1cccs1 (configuration not stated)	-6.0%	-4.7	0.0	-3.9%[10 µM]	3.66µM*	5.17µM*
O=C1CCCC2=C1C(c1cccnc1)C1=C(CCCC1=O)N2	·	6.3	·	·	·	·
Cc1ccc(COc2ccc3ccccc3c2CNCC(O)c2ccccc2)cc1 (configuration not stated)	·	3.3	·	·	·	·
FC(F)C(F)(F)c1cc(-c2ccc(Cl)cc2)n[nH]1	1.7%	3.7	·	19.8%	18.4µM*	18.4µM*
CC(C)c1ccccc1NC(=S)NCCc1ccc(Cl)cc1	·	-1.4	·	·	·	·
Cc1csc2nc(COc3ccccc3NC(=O)c3ccc(C(C)(C)C)cc3)cc(=O)n12	·	1.2	·	·	?	?
O=C1N[C@@H](c2ccccc2)COC(=O)[C@@H](Cc2ccc(F)cc2)C/C=C\C[C@@H]1CC(=O)N(CCO)Cc1ccccc1	·	-15.4	-17.6	·	13µM*	14.6µM*
CCOC(=O)C1(CCCc2ccccc2)CCN(Cc2nccn2CC)CC1	?	-12.3	-55.1*	3.98µM*	?	?
Cc1ccc(SCc2ccc(C(=O)Nc3c(C)cccc3C)cc2)cc1	·	11.2	·	·	·	·
Cc1cc(C(=O)N/N=C/c2sccc2C)no1	?	1.5	-3.3	?	-29.7%	-16.4%
COc1cc(/C=N\NC(=O)c2ccc(-c3ccccc3)cc2)cc(Br)c1O	?	-16.0	i	?	?	?
SMILES	VP16 counter	LDHA block	IL1B secr inh	RORg inh	TDP1 cell noCPT	TDP1 cell CPT
CCn1nc(C(=O)Nc2ccnn2C2CCN(C)CC2)c2ccccc2c1=O	·	7.4	·	·	·	·
COc1ccccc1CNCC(=O)Nc1cc(S(=O)(=O)N2CCCCCC2)ccc1Cl	10.7%	-20.2	-8.5	?	?	?
CCOC(=O)c1[nH]c2c(c1-c1ccc(OC)cc1)C(=O)CC(c1ccc(OC)c(OC)c1)C2 (configuration not stated)	-2.1%	6.0	·	?	?	?
CCN(c1ccccc1)S(=O)(=O)c1ccc2c(c1)CCCN2C(C)=O	17.1%	-0.6	22.4	-2.6%	?	-26.8%
COc1ccc(C(=O)/C=C2/c3ccccc3CC(C)(C)N2C)cc1OC	-7.2%	-5.7	0.0	?	16.4µM*	?
COc1ccc(OC)c(NC(=O)c2cnc(N3CCOCC3)c3ccccc23)c1	·	2.8	·	·	·	·
CN(CC(=O)NNC(=O)CNC(=O)c1ccccc1F)S(=O)(=O)c1ccc(Cl)cc1	·	-12.9	0.0	·	-0.7%	-4.8%
O=C(COc1ccccc1F)Nc1nc(-c2ccc(S(=O)(=O)N3CCOCC3)cc2)cs1	·	1.7	·	·	·	·
c1ccc2c(CCc3c[nH]c4ccccc34)ccnc2c1	·	3.1	·	·	15.8µM*	12.6µM*
CCc1cccc(-n2c(C)nc3c(cnn3-c3ccc(Cl)cc3)c2=O)c1	·	-4.1	·	·	4.11µM*	5.8µM*
CCN(CC)c1ccc(CN(C(=O)Cc2coc3ccc(C)cc23)C2CCS(=O)(=O)C2)cc1 (configuration not stated)	·	14.9	·	·	23.1µM*	?
COc1ccc(N(C(=O)Cn2cnc3ccccc32)C(C(=O)NC2CCCCC2)c2ccccc2)cc1 (configuration not stated)	-14.4%	-0.6	-74.7*	-17.5%	?	14.6µM*
Cc1oc(-c2cccc(Cl)c2)nc1CN1CCCC(C(=O)NCc2ccc(Cl)cc2)C1 (configuration not stated)	·	-4.0	·	·	7.31µM*	8.2µM*
CC1=C(C(=O)N(C)C)CC(CC(=O)NCc2cccs2)C(=O)N1Cc1ccc(C(C)(C)C)cc1 (configuration not stated)	·	-4.5	-12.9	·	?	?
CC(C)/C=N/NC(=O)CCCCC(=O)N/N=C/C(C)C	·	-0.6	·	·	·	·
CCOC(=O)N1CCN(C(=O)c2cn(C)c(=O)c3c2c2ccccc2n3C)CC1	-0.4%	1.2	62.9	-15.7%	25.1µM*	?
Cn1cnc([N+](=O)[O-])c1NC(C)(C)C	0.7%	-4.6	13.7	-2.8%	-6.3%	-1.0%
CC(C)C[C@H](NC(=O)c1nc[nH]c1C(=O)NC1CCN(C(=O)OC(C)(C)C)CC1)C(=O)OC(C)(C)C	7.08µM*	6.2	-4.4	3.16µM*	18.4µM*	?
Cc1ccccc1N(CC(=O)NC1CCCC1)C(=O)c1oc(C(C)(C)C)cc1C	-21.2%[0.365 µM]	-4.2	?	-39.6%	14.1µM*	16.4µM*
CCN(CC)c1ccc(CN(C(=O)c2cc(=O)c3ccccc3o2)C2CCS(=O)(=O)C2)cc1 (configuration not stated)	·	8.7	·	·	?	16.4µM*
COc1cc(/C=N/NC(=O)c2cc(-c3ccccc3Cl)nc3ccccc23)cc(OC)c1O	·	5.4	-10.1	·	6.51µM*	?
CC(C)c1ccc(COc2ccc(C(=O)N3CCOCC3)cc2)cc1	3.3%[10 µM]	3.3	-6.4	?	23.1µM*	?
